Bioassay records from PubChem BioAssay.
A selection: hits, their analogues and other compounds. The true share with any hit is near 7.6%.
Cy5 interf NS3h: enhances or quenches Cy5 fluorescence in NS3h assay; Cy5-dT15 DNA with NS3h, fluorescence interference; actives lie on both sides; signal over control mean, under 1 quenches; fluorescence interference ratio at 100 µM; actives 6% (n = 16,000); AID 720488;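 active = compound fluorescence over control fluorescence at most 0.8, a quencher, or at least a set upper limit, an enhancer; inactive = ratio between 0.8 and the set upper limit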
NS3h inh CB: hepatitis C NS3 helicase inhibition, primary screen; NS3h Cy5-dT15 DNA binding, fluorescence polarization; inhibition, % at 100 µM; actives 1.6% (n = 16,000); AID 687043;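 active = inhibition above the average over every tested compound plus 3 SD, cut at about 40% in these data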
An asterisk follows results filed as active.

SMILES	Cy5 interf NS3h	NS3h inh CB
O=C(COc1cccc2ccccc12)NCc1ccco1	0.89	4
CCC(C)c1ccccc1OCC(=O)Nc1nccs1 (stereo unspecified)	0.84	0
O=c1cccc(-c2cccc([N+](=O)[O-])c2)o1	0.94	3
COC(=O)c1cc(Nc2nc3ccccc3nc2NS(=O)(=O)c2ccccc2)ccc1Cl	0.69*	21
CCCCCCN1C(=O)C(=O)C(=C(O)c2ccccc2)C1c1ccc(OC)c(OC)c1 (stereo unspecified)	1.1	-2
Cc1cccc(NC(=O)c2ccc(OCC(C)C)cc2)c1	1	5
CC12CC3CC(C)(C1)CC(CNC(=O)COc1ccccc1)(C3)C2	0.7*	18
Cc1ccc(C(=O)NC(NC(=S)Nc2cc(C)ccc2C)C(Cl)(Cl)Cl)cc1 (stereo unspecified)	0.64*	3
CC(=O)NC(NC(=S)Nc1cccc(Cl)c1)C(Cl)(Cl)Cl (stereo unspecified)	1.2*	19
COc1ccccc1OCC(=O)Nc1ccc(S(N)(=O)=O)cc1	1	2
O=C(CCC(=O)OCC(F)(F)C(F)F)Nc1ccc(Cl)cc1Cl	0.78*	8
COc1ccc(NC(=O)CN(c2ccc(Cl)cc2)S(=O)(=O)c2ccccc2)cc1	1	11
COC(=O)c1c(NC(=O)Nc2ccc(Cl)c(Cl)c2)sc2c1CCC2	1.2*	-7
COc1cc(/C=C2/SC(=S)N(c3ccccc3)C2=O)ccc1OC(=O)c1cccc(C)c1	0.67*	0
COc1ccccc1/C=N\N=C1/NC(=O)C(CC(=O)Nc2cccc(C)c2C)S1 (stereo unspecified)	1	15
COc1ccccc1CNC(=O)C(=O)Nc1cccc(C(F)(F)F)c1	1	8
O=C(CCN1C(=O)c2ccccc2C1=O)Nc1ccc(I)cc1	0.98	6
O=C(Nc1ccc(F)cc1F)c1nn2c(c1Cl)NC(c1cccs1)CC2C(F)(F)F (stereo unspecified)	0.74*	12
COc1ccc(C(NC(=O)c2cccc(OC)c2)NC(=O)c2cccc(OC)c2)cc1	0.91	11
O=C(Nc1ccc(-c2nc3ncccc3o2)cc1)c1ccc(-c2cccc(Cl)c2)o1	1.2*	-44
CCCOc1ccc(C(=O)Nc2ccccc2C(=O)OC)cc1	0.7*	13
CC(C)COc1ccc2c(c1)c1c3c(nccn32)CCC1	0.76*	-3
CC(=O)Nc1ccc(NC(=O)c2ccccc2OC(F)F)cc1	0.77*	6
O=C(Nc1ccc(F)cc1)c1cc2ccccc2oc1=O	1.1	4
COc1ccc(S(=O)(=O)N(CC(=O)Nc2ccc(Br)cc2)c2ccc(C)cc2)cc1OC	0.68*	17
SMILES	Cy5 interf NS3h	NS3h inh CB
Cc1cc(/C=C2\C(=O)NC(=S)N(c3ccc(Cl)cc3)C2=O)c(C)n1-c1cccnc1	1	2
CCC1=NN(C(=O)c2ccccc2)C(O)(c2ccc(Br)cc2)C1 (stereo unspecified)	0.76*	10
Cc1c(OCC(=O)c2ccccc2)ccc2c1oc(=O)c1ccccc12	0.98	14
COc1ccc(NC(=O)/C=C/c2ccccc2Cl)c([N+](=O)[O-])c1	1	8
O=C1C(=O)N(Cc2ccccc2)C(c2ccc(Br)cc2)C1=C(O)c1ccccc1 (stereo unspecified)	0.98	-11
CCOC(=O)c1ccc(N2NC(=O)/C(=C/c3cc(Br)ccc3O)C2=O)cc1	0.69*	-14
COC(=O)CN1C(=O)C(=Cc2ccc(Br)cc2)SC1=S	1	12
O=C(c1cc(F)c(F)cc1Cl)N1CCN(c2ccc([N+](=O)[O-])c(N3CCCC3)c2)CC1	0.67*	27
COc1cccc(OCCOc2c(Cl)cc(/C=c3\sc4nc5ccccc5n4c3=O)cc2OC)c1	1.1	6
C=CCSC1=C(C#N)C2(CCCCC2)C(C#N)C(=O)N1 (stereo unspecified)	1	3
CCOc1ccc(N2C(=O)NC(=O)/C(=C\c3ccc(OCC(=O)O)c(OC)c3)C2=O)cc1	0.98	7
Cc1ccc(C2=[N+]([O-])C3(CCCCC/C3=N/NC(N)=S)N(O)C2(C)C)o1 (stereo unspecified)	0.97	-1
O=C(CN1CCCCC1)Nc1ccccc1I	1.1	0
Cc1nn(-c2ccc(Cl)c(Cl)c2)c(C)c1-c1cccc([N+](=O)[O-])c1	0.69*	21
O=C(COc1cccc2ccccc12)NCc1ccccn1	0.91	1
O=C(Cc1cccc2c(S(=O)O)cccc12)NC(c1ccccc1)c1ccccc1	1	8
Cc1cc(Cl)ccc1OCC(=O)NCC1CCCO1 (stereo unspecified)	1	4
CCCCN(CCCC)C(=O)c1ccccc1	1	-10
Cc1ccc(N2C(=O)/C(=C/C=C/c3ccccc3)C(=O)NC2=S)cc1	0.72*	34
CC1=C(C(=O)c2ccccc2)C(c2ccccc2)NC(=O)N1 (stereo unspecified)	1	1
COc1ccc2c(c1)OCC/C2=N/OC(=O)c1cc(OC)c(OC)c(OC)c1	1.2*	11
CCCN1C(=O)c2ccccc2NC1c1cccc(F)c1 (stereo unspecified)	0.97	4
CCN(CC)c1ccc(NC(=O)c2ccc(I)cc2)cc1	1.3*	16
CCc1ccc(OCC(=O)Nc2ccc(-c3nc4ccccc4s3)c(O)c2)cc1	1.1	1
